Assay results published in PubChem BioAssay (NCATS).
Several values for one entry are separate records, joined by “and”; a condition that tells them apart may be missing. Equal entries are not always repeated.

Columns and labels:
[1] = qHTS profiling of the MIPE4 collection as inhibitors of Plasmodium falciparum (3D7) proliferation (AID 743344);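 further: scaled between DMSO vehicle wells and 0.29 µM artemisinin as full inhibition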; details: P. falciparum 3D7 in erythrocytes, SYBR Green DNA fluorescence, 72 h; at 28.5 µM unless noted
Outline: (§1)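 Parasite DNA was quantified by SYBR Green I fluorescence (ex 485, em 535 nm) after overnight lysis in saponin/Triton buffer at room temperature. Cultures at 0.3% parasitemia and 2.5% hematocrit were first exposed to compound for 72 h at 37 C; signals were normalised to artemisinin (0.29 uM) and vehicle wells.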

[2] = qHTS profiling of the MIPE4 collection as inhibitors of Plasmodium falciparum (DD2) proliferation (AID 743345); details: P. falciparum Dd2 in erythrocytes, SYBR Green DNA, 72 h; at 28.5 µM unless noted
Outline: as §1

[3] = High-throughput drug toxicity screening in the BPDCN cell line Gen2.2 (AID 1224824); details: Gen2.2 BPDCN cells; at 45.8 µM (top of the series) unless noted;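 further: cells exposed to compounds for 48 h before reading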
Outline: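 Gen2.2 cells, 500 per well in phenol red-free RPMI with 10% FBS, exposed to compounds 48 h at 37 C, 5% CO2; viability by CellTiter-Glo luminescence. Percent activity scaled to DMSO (100%) and 9.2 uM bortezomib final (0%).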

[4] = High-throughput drug toxicity screening in the BPDCN cell line Cal-1 (AID 1224825); details: Cal-1 BPDCN cell viability, qHTS; at 45.8 µM (top of the series) unless noted
Outline: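 CellTiter-Glo luminescence after 48 h compound exposure; percent activity scaled with DMSO as 100% and bortezomib (9.2 uM final) as 0%. Cal-1 cells seeded at 500/well in RPMI, 10% FBS, no phenol red.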

[5] = qHTS profiling for inhibitors of Plasmodium falciparum (3D7) proliferation (AID 743322);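 further: infected erythrocytes exposed to compound for 72 h before lysis; 100% = DMSO vehicle wells and 0% = 0.29 µM artemisinin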; details: P. falciparum 3D7 proliferation; at 28.7 µM (top of the series)
Outline: as §1

[6] = qHTS profiling for inhibitors of Plasmodium falciparum (DD2) proliferation (AID 743323); details: lower = more inhibition; at 28.7 µM (top of the series)
Outline: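 Parasite DNA quantified by SYBR Green fluorescence (ex 485, em 535 nm) after saponin/Triton lysis and overnight dark incubation. Cultures: 0.3% parasitemia, 2.5% hematocrit, 72 h, 37 C; data scaled between DMSO and 0.29 uM artemisinin.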

[7] = qHTS profiling for inhibitors of Plasmodium falciparum (HB3) proliferation (AID 743324); details: Plasmodium falciparum HB3 blood-stage proliferation; at 28.7 µM (top of the series);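 further: 100% = DMSO vehicle wells and 0% = artemisinin-treated control wells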
Outline: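 SYBR Green fluorescence (485 ex/535 em) of lysed cultures, incubated overnight at room temperature in the dark, quantifies parasite DNA. Infected erythrocytes at 0.3% parasitemia and 2.5% hematocrit were exposed 72 h; values normalized to DMSO and 0.29 uM artemisinin controls.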

[8] = qHTS profiling of the MIPE4 collection as inhibitors of Plasmodium falciparum (DD2) proliferation (Rep 2) (AID 743346); details: P. falciparum Dd2 in erythrocytes, SYBR Green DNA, 72 h; at 28.5 µM unless noted
Outline: as §1

[9] = qHTS profiling of the MIPE4 collection as inhibitors of Plasmodium falciparum (HB3) proliferation (AID 743347);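 further: plate controls were DMSO vehicle wells for no effect and artemisinin wells for full effect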; details: P. falciparum HB3 in erythrocytes, SYBR Green DNA, 72 h; at 28.5 µM unless noted
Outline: as §1

SMILES | parasite growth, % of DMSO control [1] | parasite growth remaining, % of DMSO control (lower = more inhibition) [2] | cell viability, % of control (lower = more cytotoxic) [3] | viability (% of control) [4] | remaining parasite growth % (stronger effect = lower value) [5] | activity, percent of control [6] | remaining proliferation (% of control), lower = more inhibition [7] | parasite growth, % of control (lower = inhibition) [8] | growth, % of control [9]
COc1c(N2C[C@@H]3CCCN[C@H]3C2)c(F)cc2c(=O)c(C(=O)O)cn(C3CC3)c12 | 53.9% and 70.8% | 76.4% | 73.3% | 71.9% |  |  |  |  | 
Cn1c(=O)n(-c2ccc(C(C)(C)C#N)cc2)c2c3cc(-c4cnc5ccccc5c4)ccc3ncc21 | 5.06% | 7.73% | 8.42% | 11.9% | 1.17% | 10.2% | 1.06% | 6.52% | 2.31%
NC(=O)c1c(OCc2c(F)cc(Br)cc2F)nsc1NC(=O)NCCCCN1CCCC1 |  | 74.6% | 24.4% | 4.13% | -0.239% | 17.3% | 2.02% | 42.1% | 5.84%
COc1cc2c(Oc3ccc(-c4cnc(Nc5ccc(F)cc5)n(C)c4=O)cc3F)ccnc2cc1OCCCN1CCOCC1 |  |  | 5.93% | 0.783% | -2.59% | -0.143% | -1.33% | 17% | 9.39%
Cc1cc(Nc2cc(NC(=O)c3c(Cl)cccc3Cl)ccn2)nc(N)n1 | 5.6% |  | 12.1% | 8.08% | 0.674% | 6.07% | -0.262% | 10.1% | 8.82%
CC1(O)CC(c2nc(-c3ccc4ccc(-c5ccccc5)nc4c3)c3c(N)nccn23)C1 (centres undefined) | 9.23% | 19% | 117% | 8.23% | 0.533% | 2.21% |  | 10.7% | 5.32%
c1nc2nc(Nc3ccc(N4CCOCC4)cc3)nc(NC3CCCCC3)c2[nH]1 |  | 31.3% | 9.78% | 8.54% | 4.62% | 13.5% | -0.173% | 10.2% | 4.57%
C=CC(=O)Nc1cc2c(Nc3ccc(F)c(Cl)c3)ncnc2cc1OCCCN1CCOCC1 |  | 16% | 5.62% | 11.2% | -0.797% | 10.5% | 1.71% | 29.7% | 3.29%
CC(C)(C)c1cc(NC(=O)Nc2ccc(-c3cn4c(n3)sc3cc(OCCN5CCOCC5)ccc34)cc2)no1 |  | 7.47% | 252% | 75.9% | -1.57% | 0.456% | -0.226% | 15.2% | 2.53%
Cc1ccc(S(=O)(=O)Nc2cc(Cl)ccc2C(=O)Nc2nc(-c3ccccc3)cs2)cc1 |  | 16.4% | 172% | 96.8% | 11.7% | 6.55% | 8.77% |  | 49.7%
Cc1nc2cnc3ccc(C#Cc4cccnc4)cc3c2n1-c1ccc(C(C)(C)C#N)cc1 | 4.38% | 7.19% | 3.34% | 16.6% | -1.11% | 0.126% | -0.656% | 13.9% | 3.51%
